20 compounds from ChEMBL document CHEMBL1157539, “Thousands of chemical starting points for antimalarial lead identification” (Nature, 2010) can be followed below.

The structures appear in SMILES notation.

Common to all, as to assay type: functional
The test system of test [1] is Plasmodium falciparum. In words: GSK_TCMDC: Inhibition of Plasmodium falciparum 3D7 in whole red blood cells, using parasite LDH activity as an index of growth. Test compounds present at 2uM.
Test [2] relates to Plasmodium falciparum. In words: GSK_TCMDC: Inhibition of Plasmodium falciparum Dd2 in whole red blood cells, using parasite LDH activity as an index of growth. Test compounds present at 2uM.
In another test the test system is HepG2. In words: GSK_TCMDC: Percent inhibition of human HepG2 cell line. Test compounds present at 10uM.

As for `COc1ccc(C2=C(Nc3ccc4oc5ccccc5c4c3)c3ccccc3C2=O)cc1`, the Inhibition is 93% in the test on Plasmodium falciparum [1], 92% with Plasmodium falciparum [2] and 9% in the test on HepG2.
For `COc1ccccc1OCCN(CC(O)COc1cccc2[nH]c3ccccc3c12)CC(O)COc1cccc2[nH]c3ccccc3c12` (stereo not given), the Inhibition in the test with Plasmodium falciparum [1] is reported as 97%; in the test with Plasmodium falciparum [2], 96%; in the test with HepG2, 16%.
Taken in the same sequence, the figures for `Cl.O=C1COc2cc(Cl)c(CNC3CCN(CCc4ccnc5c(F)cc(F)cc45)CC3)nc2N1` were 98%, 49% and 96%.
The matching figures for `CN1CCN(CCCNCc2ccc(Nc3nccc(Nc4ccc(Oc5ccccc5)cc4)n3)cc2)CC1`: 100%, 9% and 17%.
Taken in the same sequence, the figures for `C=C1C[C@@H](n2cnc3c(NC(=O)c4ccccc4)ncnc32)[C@@H](F)[C@@H]1OC(c1ccccc1)(c1ccccc1)c1ccccc1` were 98%, 97% and 16%.
Consider `COC(=O)c1ccc(CCCNCC(O)c2cccc(C(F)(F)F)c2)cc1` (stereo not given), for which the figures for the Inhibition with Plasmodium falciparum [1], in the test with Plasmodium falciparum [2] and in the test with HepG2 were 97%, 88% and 0%, respectively.
Taken in the same sequence, the figures for `N#Cc1c(N)n(CCc2ccc(F)cc2)c2nc3ccccc3nc12` were 92%, 36% and 8%.
Taken in the same sequence, the figures for `Br.CC1(C)NC(N)=NC(=N)N1OCCCNC(=O)c1ccc(C(=O)NCCCON2C(=N)N=C(N)NC2(C)C)cc1` were 91%, 96% and 0%.
The matching figures for `Br.COc1ccc(CCON2C(=N)N=C(N)NC2(C)C)cc1OC`: 96%, 93% and 64%.
With `COc1ccccc1-c1cccc(-c2cccc(NC(=O)c3ccc([N+](=O)[O-])o3)c2)n1`, the Inhibition is given as 97% with Plasmodium falciparum [1], 59% with Plasmodium falciparum [2] and 78% with HepG2.
On to `CC(CCNc1c2ccccc2nc2ccccc12)N1CCN(C)CC1.Cl` (stereo not given), for which the Inhibition turned out to be 100% in the test on Plasmodium falciparum [1], 0% in the test with Plasmodium falciparum [2] and 25% in the test on HepG2.
For `Cc1nnc2c(NC(=O)/C=C/c3ccc(OC(F)(F)F)cc3)cc3cc(Cl)ccc3n12`, the Inhibition with Plasmodium falciparum [1] amounted to 94%; in the test on Plasmodium falciparum [2] it was 99%; with HepG2, 19%.
The matching figures for `COc1cc(OC)cc(C(=O)N2CCOC(CCN3CCC(c4ccccc4)CC3)(c3ccc(Cl)c(Cl)c3)C2)c1` (stereo not given): 85%, 61% and 13%.
Taken in the same sequence, the figures for `N#Cc1ccc(N/C(=N\c2ccccc2Cl)NC2CCN(Cc3ccccc3)CC2)c(O)c1` were 100%, 97% and 31%.
The matching figures for `COc1ccccc1C1CCN(Cc2csc(NC(=O)c3ccc(-c4ccc(C(F)(F)F)cc4)cc3)n2)CC1`: 85%, 23% and 62%.
In the case of `C=CCOC(=O)N1CCC(CNCc2ccc(-c3cccc(-c4nc5cc(F)ccc5[nH]4)c3)cc2)C1.O=C(O)C(F)(F)F` (stereo not given), the Inhibition worked out at 100% in the test on Plasmodium falciparum [1], 99% in the test with Plasmodium falciparum [2] and 26% in the test with HepG2.
The matching figures for `Cc1nc2ccccn2c1C1(O)C(=O)Nc2c(Cl)cc(Cl)cc21` (stereo not given): 95%, 62% and 0%.
Taken in the same sequence, the figures for `NCCC(=O)Nc1ccc(-c2cnc3[nH]cc(-c4ccc(C(=O)O)cc4)c3c2)cn1.O=C(O)C(F)(F)F` were 99%, 67% and 0%.
As for `CCC(=O)NC(c1ccco1)c1cc(Cl)c2cccnc2c1O` (stereo not given), the Inhibition with Plasmodium falciparum [1] was 89%; with Plasmodium falciparum [2] it was 74%; with HepG2 it was 58%.
The matching figures for `CCCCCCC1(C)N=C(N)N=C(N)C1c1ccc(Cl)c(Cl)c1.Cl` (stereo not given): 94%, 43% and 18%.
